In patent US20040171041, “Preparation and use of single-stranded transcription substrates for synthesis of transcription products corresponding to target sequences” (published 2004):

Each sequence was assayed against T1, mini-vRNAP (N4 virion RNA polymerase transcriptionally active domain, His-tagged) (Bacteriophage N4, UniProt Q859P9 SEQ:38-1143) (assay: filter; further one order of magnitude reduction versus -2 pairing). Details: tags: N-terminal His6 (pBAD B leader); hairpin, extended stem; ssDNA; [NONE].
T1 sequence: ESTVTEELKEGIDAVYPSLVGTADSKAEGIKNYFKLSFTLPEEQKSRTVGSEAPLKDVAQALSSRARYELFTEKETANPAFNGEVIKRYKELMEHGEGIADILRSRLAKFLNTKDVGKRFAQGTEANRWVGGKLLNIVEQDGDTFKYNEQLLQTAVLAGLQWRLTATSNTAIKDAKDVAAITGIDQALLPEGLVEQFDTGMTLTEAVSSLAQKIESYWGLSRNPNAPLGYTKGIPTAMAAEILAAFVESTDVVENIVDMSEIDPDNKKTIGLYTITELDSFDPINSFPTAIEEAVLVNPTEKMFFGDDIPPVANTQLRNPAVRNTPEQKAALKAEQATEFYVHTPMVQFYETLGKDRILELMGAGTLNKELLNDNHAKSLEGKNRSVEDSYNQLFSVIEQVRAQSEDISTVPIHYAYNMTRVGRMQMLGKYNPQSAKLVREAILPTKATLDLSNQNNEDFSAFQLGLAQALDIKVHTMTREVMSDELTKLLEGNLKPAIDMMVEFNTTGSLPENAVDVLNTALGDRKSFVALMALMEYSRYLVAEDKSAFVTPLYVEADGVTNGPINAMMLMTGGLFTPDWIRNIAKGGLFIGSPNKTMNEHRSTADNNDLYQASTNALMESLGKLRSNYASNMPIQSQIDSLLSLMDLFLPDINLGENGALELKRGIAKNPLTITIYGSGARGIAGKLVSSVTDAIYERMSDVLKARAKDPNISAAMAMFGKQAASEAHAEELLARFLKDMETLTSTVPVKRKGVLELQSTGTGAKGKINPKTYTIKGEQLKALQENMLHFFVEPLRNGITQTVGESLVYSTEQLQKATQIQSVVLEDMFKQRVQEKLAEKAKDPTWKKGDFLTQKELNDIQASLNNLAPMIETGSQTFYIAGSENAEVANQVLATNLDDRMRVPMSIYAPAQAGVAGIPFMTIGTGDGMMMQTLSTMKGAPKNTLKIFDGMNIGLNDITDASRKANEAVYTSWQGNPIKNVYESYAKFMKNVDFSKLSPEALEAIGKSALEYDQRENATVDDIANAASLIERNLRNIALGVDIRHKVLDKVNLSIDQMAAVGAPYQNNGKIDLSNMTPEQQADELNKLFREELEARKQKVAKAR
From the text: To study the sequence determinants of promoter binding, 20 base-long promoter oligonucleotides, containing the wild-type vRNAP promoter P2 sequence and substituted at every position with a single 5-Iodo-dU, were used. Whenever substitutions were made in the stem, the corresponding pairing base was changed to A. These oligonucleotides were ³²P end-labeled and used to determine the enzyme's affinity for promoter DNAs by a filter binding assay and the ability to crosslink to mini-vRNAP upon UV irradiation at 320 nm.
The effect of changes in the stem length of the hairpin on the ability of mini-vRNAP to bind P2 promoter DNA was analyzed. […] The stem can be shortened by two base pairs without change in the binding affinity. […] No binding is observed if one more nucleotide is removed and the loop cannot form.
In the case of TCCAAAAGAAGCGGAGCTTCTTTTG, the binding signal is reported as ~1000 fold lower affinity.
